# In PubChem BioAssay (Tox21):
# Inconclusive results are not listed. A number with no mark means an inactive call. Active and inactive are the calls of the source. Calls follow the shape of the full dose curve.
# Biological target: Acetylcholinesterase (Homo sapiens) (UniProt P22303)
# Experiment: Acetylcholinesterase (AChE) small molecule antagonists: colormetric cell-based qHTS assay (AID 1347395); also: nearly all actives have a fitted effect of over 30% in size
# Details: SH-SY5Y cells AChE activity, colorimetric (Ellman); series mostly up to 115 µM; activity, negative = inhibition: at the top concentration
# Method in brief: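 Cells (SH-SY5Y, 2,000 per well) are seeded and left overnight at 37 C. Compound is added for 30 min, then DTNB and acetylthiocholine for a further 90 min at 37 C before absorbance-based thiocholine detection.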
# % is scaled to controls: 0 for no effect and ±100 for the full control effect.
# Chain of Acetylcholinesterase (Homo sapiens) (P22303 whole entry, looked up): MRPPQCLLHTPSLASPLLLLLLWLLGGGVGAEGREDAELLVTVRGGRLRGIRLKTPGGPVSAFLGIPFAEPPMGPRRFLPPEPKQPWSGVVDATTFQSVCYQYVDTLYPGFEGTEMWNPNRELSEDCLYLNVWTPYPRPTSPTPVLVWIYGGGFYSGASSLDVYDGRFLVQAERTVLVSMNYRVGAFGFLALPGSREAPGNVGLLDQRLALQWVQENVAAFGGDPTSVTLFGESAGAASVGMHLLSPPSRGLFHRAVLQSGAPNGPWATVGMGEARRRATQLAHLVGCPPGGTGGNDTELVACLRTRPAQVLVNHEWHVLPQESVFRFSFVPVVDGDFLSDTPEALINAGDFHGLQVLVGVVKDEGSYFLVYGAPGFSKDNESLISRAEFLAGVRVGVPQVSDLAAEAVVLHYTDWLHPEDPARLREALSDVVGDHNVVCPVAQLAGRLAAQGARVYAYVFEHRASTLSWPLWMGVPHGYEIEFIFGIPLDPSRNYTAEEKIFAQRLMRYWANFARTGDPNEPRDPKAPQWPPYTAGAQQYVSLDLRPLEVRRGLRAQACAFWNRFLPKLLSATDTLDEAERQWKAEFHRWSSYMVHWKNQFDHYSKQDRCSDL
Compound,"activity, negative = inhibition",Potency
Nc1nc(N)c2nc(CNc3ccc(C(=O)N[C@@H](CCC(=O)O)C(=O)O)cc3)cnc2n1,1.96%,
Cc1ccc(C(C)C)cc1,,inactive
O=C(O)CSCC(=O)NC1CCSC1=O (configuration not stated),1.82% [at 52.9 µM],
C[C@]12CCC(=O)C=C1CC[C@@H]1[C@@H]2[C@@H](O)C[C@@]2(C)[C@H]1CC[C@]2(O)C(=O)CO,,inactive
CN(C)CCC(c1ccccc1)c1ccccn1 (configuration not stated),,inactive
CCCCCCCCCCCCC,-1.41%,
C=CC(=C)CCC=C(C)C,2.33%,
CCCOc1ccc2nc(NC(=O)OC)[nH]c2c1,-0.103% [at 52.9 µM],
Cc1cc(C)cc(O)c1,,inactive
OC[C@H]1O[C@@H]2O[C@H]3[C@H](O)[C@@H](O)[C@@H](O[C@H]4[C@H](O)[C@@H](O)[C@@H](O[C@H]5[C@H](O)[C@@H](O)[C@@H](O[C@H]6[C@H](O)[C@@H](O)[C@@H](O[C@H]7[C@H](O)[C@@H](O)[C@@H](O[C@H]8[C@H](O)[C@@H](O)[C@@H](O[C@H]1[C@H](O)[C@H]2O)O[C@@H]8CO)O[C@@H]7CO)O[C@@H]6CO)O[C@@H]5CO)O[C@@H]4CO)O[C@@H]3CO,,inactive
COc1ccc2c(c1)c(CC(=O)OCC(=O)O)c(C)n2C(=O)c1ccc(Cl)cc1,1.29% [at 52.9 µM],
Nc1ccc(S(=O)(=O)NCc2ccccc2)cc1,-2.18% [at 52.9 µM],
CCCCCCCCCCC(CO)CCCCCCCC (configuration not stated),,inactive
CCn1cc(C(=O)O)c(=O)c2cnc(N3CCNCC3)nc21,1.96% [at 52.9 µM],
O=C(O)c1cn(C2CC2)c2cc(Cl)c(F)cc2c1=O,-0.0372% [at 52.9 µM],
CCCCCCCCCCCCCBr,2.77%,
CCOCCn1c(C2CCN(CCc3ccc(C(C)(C)C(=O)O)cc3)CC2)nc2ccccc21,4.77% [at 52.9 µM],
